High-throughput results deposited in PubChem BioAssay by National Center for Advancing Translational Sciences (NCATS).
An excerpt weighted towards active compounds, which were near 17% of everything screened.
HT1080 IDH1KD tx: HT-1080 IDH1 knockdown cell toxicity (counter line). HT-1080 IDH1 knockdown viability, ATP luminescence, 48 h. Potency, µM (top dose mostly 46.1 µM), hits mostly cytotoxic. 360,000 tested, 2% active. AID 686971
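Viability of IDH1-knockdown HT-1080 fibrosarcoma cells was assessed by CellTiter-Glo after 48 h at 37 °C with titrated compound; concentration-effect curves were classified by fit quality and response size.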
TDP1 cell noCPT: qHTS for Inhibitors of human tyrosyl-DNA phosphodiesterase 1 (TDP1): qHTS in cells in absence of CPT; DT40 Tdp1-/- hTDP1 cells, no CPT, ATP luminescence, 48 h; Potency, µM (top dose mostly 46.2 µM), actives largely listed as inhibitors; 420,000 tested, 15% active; also: nearly all actives have a fitted effect of over 55% in size
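DT40 Tdp1-/-;hTDP1 cells, no CPT (DMSO vehicle only), 400 cells/well; compounds pin-transferred; ≥48 hr, 37 °C; CellTiter-Glo 30 min RT dark, luminescence read.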
TDP1 cell CPT: DT40-hTDP1 cell growth loss with CPT. 420,000 tested, 12% active. Potency, µM (doses to about 46.2 µM), usual class: inhibitors. chicken DT40 Tdp1-/-;hTDP1 cells + 20 nM CPT, ATP luminescence, 48 h; also: nearly all actives have a fitted effect of over 55% in size
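Cell growth measured by CellTiter-Glo luminescence after a minimum 48 h, 37 C compound exposure with 20 nM CPT in Tdp1-knockout DT40 cells stably expressing hTDP1, seeded 400/well; qHTS titration format.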
HepG2 viability: counter-screen for TGF-b inhibitors: cytotoxicity in HepG2 cells. HepG2 CAGA-GFP viability, ATP luminescence, 18 h. Potency, µM (doses to about 46.1 µM), most hits filed as cytotoxic. 410,000 tested, 0.76% active. AID 588856
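HepG2 CAGA-GFP cells (1000/well, DMEM with 1% FBS) received compound, then TGF-beta at 500 pg/mL final, and were incubated 18 hours at 37 degrees C. Viability was read by CellTiter-Glo luminescence. Media-only wells were set as complete cell-killing and DMSO as no toxicity.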
HT1080-NT tox: kills 2HG-producing HT-1080-NT fibrosarcoma cells | AID 686970 | Potency, µM (top dose mostly 46.1 µM), most hits filed as cytotoxic | 360,000 tested, 1.6% active | HT-1080-NT fibrosarcoma viability, CellTiter-Glo ATP luminescence, 48 h;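 also: NT is the 2HG producing partner of a matched IDH1 knockdown line; nearly all actives have a fitted effect of over 55% in size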
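Compounds were tested in concentration-response format on HT-1080-NT cells for 48 hours at 37 degrees C. Cell viability came from CellTiter-Glo luminescence; curves were classified by r2, response magnitude and activity.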
TGFb SMAD3 inh: blocks TGF-b signaling; HepG2 CAGA-GFP TGF-b/SMAD3 reporter, GFP fluorescence, 18 h; TGF-beta stimulated, 500 pg/mL final; Potency, µM (titrated, usually from 46.1 µM), usual class: inhibitors; 410,000 tested, 1.2% active; also: nearly all actives have a fitted effect of over 65% in size
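HEPG2 CAGA-GFP, 1000 cells/well; 2 h settle, 37 C; cpd via pin tool; TGF-b 500 pg/mL final; 18 h, 37 C; GFP imaging ex488/em500-530; %Activity normalised to -TGF-b and +DMSO controls; CRC fit, curve class.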
Hits are given with their value; 0 = inactive; ? = inconclusive; - = no result given; [ ] = another dose, or the depositor's remark. Calls follow the shape of the dose curve; as a rule, active = well fitted curve in the direction sought with a large enough effect; inconclusive = small, poorly fitted or top-dose-only effect, or another doubt; inactive = no such curve, though single readings can be large; an effect the other way counts as inactive or inconclusive.

SMILES	HT1080 IDH1KD tx	TDP1 cell noCPT	TDP1 cell CPT	HepG2 viability	HT1080-NT tox	TGFb SMAD3 inh
Cc1cc(NC(=O)Nc2ccc(F)c(Cl)c2)no1	0	0	0	0	0[9.24 µM]	0
O=C(Nc1ccc(S(=O)(=O)Nc2ncccn2)cc1)c1cccc([N+](=O)[O-])c1	0	0	0	0	0	0
CCOC(=O)C1(CCOc2ccccc2)CCN(Cc2ccc(COC)o2)CC1	0	?	7.3µM	0	0	0
Cc1nn(Cc2ccccc2)c(C)c1NC(=O)c1noc2c1CCc1ccccc1-2	0	?	?	0	0	?
Cc1ccc(N(CC(=O)N2CCc3ccccc32)S(=O)(=O)c2cccs2)cc1	0	18µM	?	0	0	0
CCC1CCCCN1CC(=O)Nc1cc(C)c2c(=O)oc3ccccc3c2n1 (stereo not drawn)	-	0	0	0	-	0
Cc1ccc2nccc(C(=O)N3CCCC(Nc4ccc(F)cc4)C3)c2c1 (stereo not drawn)	0	?	0	0	0	0
CN(Cc1ccccc1)C(C(=O)NC1CCCCC1)c1ccc(Cl)cc1 (stereo not drawn)	-	0	0	0	-	0
COc1cccc(OCc2nc3ccccc3n2CCOc2ccccc2C)c1	-	?	?	0	-	?
COc1ccc(C2=CC(=O)C[C@H](c3ccc(Cl)cc3)C2)cc1	?	?	16µM	0	?	?
COc1ccc(N2C(=O)[C@@H]3[C@H](C2=O)[C@H]2c4ccccc4C=CN2[C@@H]3C(C)=O)cc1	0	16µM	?	0	0	0
CCOc1ccc(NC(=O)C(CC)n2c(=O)c(-c3ccccc3NC(C)=O)nc3ccccc32)cc1 (stereo not drawn)	-	?	18µM	0	-	0
C[C@H](NC(=O)c1nc[nH]c1C(=O)NCc1ccc(CNC(=O)OC(C)(C)C)cc1)c1ccccc1	?	?	?	0	?	?
CCCCC(=O)NC(c1ccccc1OC)c1ccc2cccnc2c1O (stereo not drawn)	2.6µM	18µM	21µM	0	?	?
CC1CCN(C(CNS(=O)(=O)c2ccccc2)c2ccccc2)CC1 (stereo not drawn)	0	?	0	0	0	0
O=C(NC1CCCCC1)C(c1ccco1)N(Cc1cccs1)C(=O)Cn1nnc2ccccc21 (stereo not drawn)	0	0	?	0	?	0
CSc1cccc(NC(=O)c2nnn(CC(=O)Nc3cc(C)cc(C)c3)c2N)c1	?	6.51µM	?	0	?	0
FC(F)Oc1ccc(NC(=S)NCc2ccccc2)cc1Cl	?	?	16µM	0	?	?
Cc1ccc(N2C(=O)CS(=O)(=O)C23C(=O)N(Cc2ccc(Cl)cc2)c2ccccc23)cc1C (stereo not drawn)	-	?	?	0	-	0
CC(=O)Nc1ccc(S(=O)(=O)N2CCc3cc4c(cc3C2)OCCCO4)cc1	0	?	21µM	0	0	0
CCOc1ccc(CCNC(=O)CCc2cn(Cc3ccc(C)cc3)c3ccccc23)cc1	-	12µM	?	0	-	?
Cc1ccc(-c2nc(Nc3cccc(O)c3)c3ccccc3n2)cc1	0	23µM	21µM	0	?	?
O=C1C=CC(=Nc2ccc(F)cc2)O1	?	4.6µM	2.3µM	0	?	0
CNC(=O)c1cc(Nc2nnc(-c3ccc(C)c(S(N)(=O)=O)c3)c3ccccc23)ccc1OC	0	0	0	0	0	0
COc1ccc(Cl)cc1NC(=O)CCS(=O)(=O)c1nc(-c2cccs2)cc(C(F)(F)F)n1	-	3.3µM	4.6µM	0	-	?
COc1ccc(C(CNC(=O)c2ccc(C)c(S(=O)(=O)N3CCCCC3)c2)N(C)C)cc1OC (stereo not drawn)	0	0	0	0	0	0
Cc1oc(-c2ccccc2F)nc1CS(=O)(=O)CC(=O)NCCCN1CC(C)CC(C)C1 (stereo not drawn)	0	0	0	0	0	0
